# Data reported in the supplement of paper PMC12350171.
# Where a name gives a salt, the structure may show the parent alone.
# Test system: Haemophilus parainfluenzae
# Assay: growth AUC normalised to DMSO control (fraction of control); higher = less growth inhibition, active = hit call of the paper
# Conditions: 20 µM;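 active = AUC significantly below DMSO controls by Student t-fit with adjusted P under 0.01; inactive = not significantly reduced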
# Summary of the method: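 Pathogens passaged twice anaerobically were inoculated at a starting OD578 of 0.01 into pre-reduced mGAM plates with drug at 20 μM and 1% DMSO, sealed with breathable membranes. Haemophilus parainfluenzae medium was supplemented with hemin and NAD. OD578 was read hourly for 24 h, with three biological replicates. Growth-curve AUC was computed by the trapezoidal rule up to the exponential-to-stationary transition and normalised to DMSO controls on the same plate.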
row,SMILES,growth AUC normalised to DMSO control
1,CCOCCn1c(N2CCCN(C)CC2)nc2ccccc21 [Emedastine difumarate],1 (inactive)
2,CC(C)(Oc1ccc(C2CC2(Cl)Cl)cc1)C(=O)O (centres undefined) [Ciprofibrate],1.01 (inactive)
3,NC[C@@H]1O[C@H](O[C@H]2[C@@H](O)[C@H](O[C@@H]3[C@@H](O)[C@H](N)C[C@H](N)[C@H]3O[C@H]3O[C@H](CO)[C@@H](O)[C@H](O)[C@H]3N)O[C@@H]2CO)[C@H](N)[C@@H](O)[C@@H]1O [Paromomycin sulfate],0.88 (inactive)
4,CC1CC(OC(=O)c2ccccc2O)CC(C)(C)C1 (centres undefined) [Homosalate],0.983 (inactive)
5,CC(C)(C)C(=O)OCOC(=O)[C@@H]1N2C(=O)[C@@H](/N=C/N3CCCCCC3)[C@H]2SC1(C)C [Pivmecillinam hydrochloride],0.825 (inactive)
6,COC(=O)[C@@H]1[C@H]2C[C@H]3c4[nH]c5ccccc5c4CCN3C[C@@H]2CC[C@@H]1O [Yohimbine hydrochloride],0.971 (inactive)
7,COC1=CC(=O)C[C@@H](C)[C@]12Oc1c(Cl)c(OC)cc(OC)c1C2=O [Griseofulvin],1.02 (inactive)
8,NC(=O)N/N=C/c1ccc([N+](=O)[O-])o1 [Nitrofural],0.465 (active)
9,CC(C)/N=c1\cc2n(-c3ccc(Cl)cc3)c3ccccc3nc-2cc1Nc1ccc(Cl)cc1 [Clofazimine],1 (inactive)
10,COc1ccc2c(c1)c(CC(=O)O)c(C)n2C(=O)c1ccc(Cl)cc1 [Indomethacin],0.975 (inactive)
11,C[C@H](O)C(=O)Nc1c(I)c(C(=O)NC(CO)CO)c(I)c(C(=O)NC(CO)CO)c1I [Iopamidol],1.07 (inactive)
12,Oc1ccc(OCc2ccccc2)cc1 [Monobenzone],0.902 (inactive)
13,CS(=O)(=O)Nc1ccc([N+](=O)[O-])cc1Oc1ccccc1 [Nimesulide],0.982 (inactive)
14,CC(=O)OC(C)C[N+](C)(C)C (centres undefined) [Methacholine chloride],0.979 (inactive)
15,CN1CCC(=C2c3ccccc3C=Cc3ccccc32)CC1 [Cyproheptadine hydrochloride],0.921 (inactive)
16,CCC(=O)[C@@]1(C)[C@H](C)C[C@H]2[C@@H]3CCC4=CC(=O)C=C[C@]4(C)[C@H]3[C@@H](O)C[C@@]21C [Rimexolone],0.998 (inactive)
17,CCCCc1nc(Cl)c(CO)n1Cc1ccc(-c2ccccc2-c2nnn[nH]2)cc1 [Losartan],1.45 (inactive)
18,CN(C)C/C=C(/c1ccc(Br)cc1)c1cccnc1 [Zimelidine dihydrochloride monohydrate],0.972 (inactive)
19,O=C(CCCCC(=O)Nc1c(I)cc(I)c(C(=O)O)c1I)Nc1c(I)cc(I)c(C(=O)O)c1I [Iodipamide],1.01 (inactive)
20,CCC(=O)OCC(=O)[C@@]1(OC(=O)CC)[C@H](C)C[C@H]2[C@H]3[C@H]([C@@H](O)C[C@@]21C)[C@@]1(C)C=CC(=O)C=C1C[C@H]3Cl [Alclometasone dipropionate],1.02 (inactive)

row,SMILES,growth AUC normalised to DMSO control
1,C[C@@H]1C[C@H]2[C@@H]3C[C@H](F)C4=CC(=O)C=C[C@]4(C)[C@@]3(F)[C@@H](O)C[C@]2(C)[C@@]1(O)C(=O)CO [Flumethasone],1 (inactive)
2,CCCNC(C)(C)COC(=O)c1ccccc1 [Meprylcaine hydrochloride],1.03 (inactive)
3,Nc1ccc(S(=O)(=O)NC(=O)c2ccccc2)cc1 [Sulfabenzamide],1.1 (inactive)
4,Cc1ccccc1OCC(O)CO (centres undefined) [Mephenesin],0.93 (inactive)
5,Nc1ccc(S(=O)(=O)Nc2ncccn2)cc1 [Sulfadiazine],1.01 (inactive)
6,CN(C)C(=O)C(CCN1CCC(O)(c2ccc(Cl)cc2)CC1)(c1ccccc1)c1ccccc1 [Loperamide hydrochloride],1 (inactive)
7,CN(c1nccc(=O)[nH]1)C1CCN(c2nc3ccccc3n2Cc2ccc(F)cc2)CC1 [Mizolastine],1.11 (inactive)
8,C#C[C@]1(OC(C)=O)CC[C@H]2[C@@H]3CCC4=C[C@@H](OC(C)=O)CC[C@@H]4[C@H]3CC[C@@]21C [Ethynodiol diacetate],0.974 (inactive)
9,CC(=O)OCC(=O)[C@@]1(O)CC[C@H]2[C@@H]3CCC4=CC(=O)CC[C@]4(C)[C@@]3(F)[C@@H](O)C[C@@]21C [Fludrocortisone acetate],1.02 (inactive)
10,CCN(CCCc1ccccc1)CCCc1ccccc1 [Alverine citrate salt],0.925 (inactive)
11,CNCCC=C1c2ccccc2CCc2ccccc21 [Nortriptyline hydrochloride],0.966 (inactive)
12,CC1CNc2c(cccc2S(=O)(=O)N[C@@H](CCCNC(=N)N)C(=O)N2CC[C@@H](C)C[C@@H]2C(=O)O)C1 (some centres undefined) [Argatroban],1.04 (inactive)
13,O=C(O[C@@H]1C[C@@H]2C[C@H]3C[C@H](C1)N2CC3=O)c1c[nH]c2ccccc12 [Dolasetron mesilate],1.06 (inactive)
14,NCCc1ccc(O)c(O)c1 [Dopamine hydrochloride],1.07 (inactive)
15,O=C1OCCN1/N=C/c1ccc([N+](=O)[O-])o1 [Furazolidone],0.361 (active)
16,NS(=O)(=O)c1cc2c(cc1C(F)(F)F)NC(Cc1ccccc1)NS2(=O)=O (centres undefined) [Bendroflumethiazide],1.02 (inactive)
17,Cc1c(C)c2c(c(C)c1O)CCC(C)(C(=O)O)O2 (centres undefined) [Trolox],1 (inactive)
18,CC(COc1ccccc1)NC(C)C(O)c1ccc(O)cc1 (centres undefined) [Isoxsuprine hydrochloride],0.939 (inactive)
19,C=C1c2cccc(O)c2C(O)=C2C(=O)[C@]3(O)C(O)=C(C(N)=O)C(=O)[C@@H](N(C)C)[C@@H]3[C@@H](O)[C@H]12 [Methacycline hydrochloride],0.0347 (active)
